Reference: the supplement of paper PMC6555819

How the values were obtained:
Assay in all cases: PBM binding z-score (relative to random genomic background probes); higher = stronger binding; sequences stand for … in GC…GCGATTGACAGCGTAGAATGAAGG
[1] = system: FXR:RXRa (NR concentration 270 nM, RXRa partner concentration 90 nM)
Method in brief: (§1)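 Each nuclear receptor dimer, without ligand, was incubated for 1 h on custom Agilent 4×180K protein-binding microarrays. Binding was detected with antibodies against each partner (one per run), and scanned fluorescence was regression-normalized. The binding z-scores are referenced to random human genomic background probes.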

[2] = system: LXRa:RXRa (NR concentration 270 nM, RXRa partner concentration 90 nM)
Method in brief: as §1

[3] = system: LXRa homodimer (NR concentration 270 nM)
Method in brief: as §1

[4] = system: LXRb:RXRa (NR concentration 270 nM, RXRa partner concentration 90 nM)
Method in brief: as §1

[5] = system: LXRb homodimer (NR concentration 270 nM)
Method in brief: as §1

[6] = system: PPARa:RXRa (NR concentration 270 nM, RXRa partner concentration 90 nM)
Method in brief: as §1

[7] = system: PPARg:RXRa (NR concentration 180 nM, RXRa partner concentration 90 nM)
Method in brief: as §1

[8] = system: PPARg:RXRa 270nM:90nM, anti-RXR (NR concentration 270 nM, RXRa partner concentration 90 nM)
Method in brief: as §1

[9] = system: PPARg:RXRa 30nM:10nM, anti-RXR (NR concentration 30 nM, RXRa partner concentration 10 nM)
Method in brief: as §1

[10] = system: PPARg:RXRa 90nM:30nM, anti-RXR (NR concentration 90 nM, RXRa partner concentration 30 nM)
Method in brief: as §1

[11] = system: PPARg:RXRa DBDmut IVT, anti-RXR (DBD mutation: RXRa K156A/R161A, NR concentration 270 nM, RXRa partner concentration 90 nM)
Method in brief: as §1

[12] = system: PPARg:RXRa IVT, anti-PPARg (NR concentration 270 nM, RXRa partner concentration 90 nM)
Method in brief: as §1

[13] = system: PPARg DBDmut:RXRa IVT, anti-PPARg (DBD mutation: PPARg1 K132A/R137A, NR concentration 270 nM, RXRa partner concentration 90 nM)
Method in brief: as §1

[14] = system: PPARg DBDmut IVT, anti-PPARg (DBD mutation: PPARg1 K132A/R137A, NR concentration 270 nM)
Method in brief: as §1

[15] = system: PPARg homodimer (NR concentration 180 nM)
Method in brief: as §1

[16] = system: PXR:RXRa (NR concentration 270 nM, RXRa partner concentration 90 nM)
Method in brief: as §1

[17] = system: PXR homodimer (NR concentration 270 nM)
Method in brief: as §1

[18] = system: RARa:RXR (NR concentration 270 nM, RXRa partner concentration 90 nM)
Method in brief: as §1

[19] = system: RARa homodimer (NR concentration 270 nM)
Method in brief: as §1

[20] = system: RARb:RXRa (NR concentration 270 nM, RXRa partner concentration 90 nM)
Method in brief: as §1

Row | Sequence | PBM binding z-score [1] | PBM binding z-score [2] | PBM binding z-score [3] | PBM binding z-score [4] | PBM binding z-score [5] | PBM binding z-score [6] | PBM binding z-score [7] | PBM binding z-score [8] | PBM binding z-score [9] | PBM binding z-score [10] | PBM binding z-score [11] | PBM binding z-score [12] | PBM binding z-score [13] | PBM binding z-score [14] | PBM binding z-score [15] | PBM binding z-score [16] | PBM binding z-score [17] | PBM binding z-score [18] | PBM binding z-score [19] | PBM binding z-score [20]
1 | CCTGCTAGGTCAATGGTCAGATAAAGCAGCTCGC | 2.9 | 2.29 | 0.316 | 1.61 | -0.124 | 3.15 | 4.67 | 5.1 | 2.77 | 4.96 | 4.27 | 4 | -0.328 | -0.659 | 1.01 | 0.646 | -0.497 | 1.44 | 0.218 | 3.65
2 | TCTTATAGGTAAAAGGTGAAAGTCGGTGTGGTAA | 2.14 | 2.25 | 0.401 | 2.19 | 0.39 | 5.39 | 8.99 | 8.57 | 8.65 | 9.86 | 5.43 | 5.26 | 1.47 | 1.32 | 3.07 | 1.92 | 0.675 | 3.31 | 1.6 | 2.21
3 | GTACCTAGGTGAATAGGTCGTTGATGAGTAGGCG | 0.327 | 0.577 | -0.19 | 0.185 | -0.886 | 1.93 | 1.83 | 2.16 | 0.782 | 1.89 | 2.96 | 3.55 | -0.531 | -0.303 | 0.221 | 0.327 | -0.195 | 1.03 | 0.134 | 1.15
4 | GGAACGAGGGCATCCGAGTTGATAGCATGGCGAT | 1.24 | 0.897 | -0.543 | -0.129 | -0.874 | 1.53 | 1.15 | 0.688 | -0.271 | -0.0258 | 2.9 | 2.23 | -0.317 | -0.705 | -0.0747 | 3.67 | 0.048 | 0.949 | -0.37 | 1.78
5 | TCATATAGGTGAAGGTGAAAGTCGAACGATATGA | 0.452 | 0.703 | -0.543 | 0.713 | -0.39 | 3.24 | 5.02 | 5.16 | 4.73 | 4.96 | 6 | 6.13 | 1.24 | 0.938 | 0.35 | 0.448 | 0.0381 | 1.08 | 0.38 | 1.88
6 | TAGCCTAGGTCAGATCGGACCAGTATACGCTATA | 1.36 | 1.26 | -0.219 | 1.03 | -0.138 | 1.99 | 0.959 | 0.981 | -0.106 | 0.213 | 0.812 | 1.36 | 0.21 | 0.399 | 0.0652 | 0.377 | -0.37 | 1.48 | -0.814 | 2.85
7 | GCTCGGAGGACAAGGCCAGAGCTTTGTCCGTAGA | -0.721 | -1.04 | -0.948 | -1.4 | -1.59 | -1.69 | -1.44 | -1.18 | -1.47 | -1.57 | -1.3 | -0.505 | -1.72 | -1.33 | -1.33 | -1.03 | -0.879 | -0.936 | -1.54 | 0.806
8 | ACTATTAGTTGTGACGAGGGCAACCGATAGGTTG | -0.101 | -0.0626 | -0.0175 | -0.0591 | -0.181 | 0.388 | 0.623 | 0.256 | -0.152 | 0.259 | 0.298 | 0.518 | 0.938 | 1.19 | 0.35 | 0.597 | -0.0621 | 0.536 | 0.293 | 1.06
9 | TCTTGCAGGCCAGAGGGTCACTCAAGAGGTACGG | 1.13 | 1.04 | -0.621 | 1.3 | -0.52 | 2.81 | 1.99 | 3.39 | 2.63 | 3.38 | 1.23 | 1.74 | 0.108 | 0.193 | 1.21 | 1.65 | -0.469 | 2.21 | -0.686 | 2.44
10 | AGAATGAGGTTACCAAATATCAGGGAAACGCTTG | 1.57 | 2.74 | -0.144 | 1.81 | -0.351 | 3.3 | 2.58 | 2.84 | 1.07 | 2.04 | 4.3 | 3.78 | 1.63 | 0.617 | 0.301 | 1.05 | 0.00391 | 1.77 | -0.0256 | 2.1
11 | TAGCCTAGGTCAGAGCGGGCCAGTATACGCTATA | 1.24 | 0.815 | -0.692 | 0.501 | -1.17 | 1.42 | 0.573 | 0.718 | -0.359 | 0.201 | 0.635 | 1.65 | -0.73 | -0.204 | 0.133 | 0.376 | -0.362 | 0.867 | -1.12 | 2.85
12 | GCTGCTAGGTCAGGTTGGTCAGCTAGCGGGTACG | 1.15 | 0.736 | -0.0466 | 0.193 | -0.466 | 1.36 | -0.0149 | 0.792 | -0.603 | 0.329 | 2.9 | 1.88 | -0.638 | -1.03 | 0.481 | 0.0467 | -1.01 | 0.604 | -0.467 | 3.38
13 | TTACCAAGGAGAGCTGAGGTCGTTGATCCAACTC | 0.524 | -0.0675 | -0.298 | 0.248 | -1.1 | 0.632 | -0.233 | 0.453 | 0.297 | 0.316 | -0.667 | -0.449 | -0.504 | -0.387 | 0.217 | 1.29 | 0.364 | 0.846 | -0.664 | 0.145
14 | GCGACTGGGGCCTCAGCAGGTTACCATAACTTAA | -0.561 | -0.698 | -0.704 | -0.145 | -1.25 | -0.221 | -0.306 | -0.849 | -0.842 | -0.966 | -0.00241 | -0.47 | -1.2 | -1.98 | -0.186 | -0.277 | -0.863 | 0.0865 | -1.06 | 0.0626
15 | CCTAGTTGGTAAGGAGGTCACACACCGGATATGA | 3.14 | 3.17 | 1.87 | 3.13 | 0.74 | 4.19 | 3.16 | 3.39 | 1.34 | 2.68 | 1.63 | 4.06 | 0.9 | 0.468 | 2.82 | 3.83 | 1.4 | 4.14 | 1.52 | 3.04
